# Results from PubChem BioAssay (NCATS).
# Several values for one entry are separate records, joined by “and”; a condition that tells them apart may be missing. Equal entries are not always repeated. Inconclusive results are not listed. Where a call stands in place of a potency, no number is given. Some structures have more than one record in an assay (separate samples or runs), and their calls can disagree. Activity calls are given as the source filed them. Unless noted, calls follow the shape of the dose curve; as a rule, active = well fitted curve in the direction sought with a large enough effect; inconclusive = small, poorly fitted or top-dose-only effect, or another doubt; inactive = no such curve, though single readings can be large; an effect the other way counts as inactive or inconclusive.
# What was measured:
# [1] = target: Cytochrome P450 2C9 (Homo sapiens) (UniProt P11712); experiment: Cytochrome P450 family 2 subfamily C member 9 (CYP2C9) small molecule antagonists: luciferase biochemical (cell-free) qHTS assay (AID 1645842; active = well fitted curve in the direction sought with a large enough effect in the repeat runs; an effect the other way counts as inactive or inconclusive; also: nearly all actives have a fitted effect of over 55% in size; also: potency is read from the fitted curve at half-maximal effect)
# Outline: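 P450-Glo CYP2C9 system: proluciferin substrate with enzyme in mix containing 0.4% BSA, 10 min at room temperature, then NADPH regeneration solution added and incubated 1 h at 37C. Detection reagent stopped reaction; luminescence read after 20 min as RLU.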
# [2] = Primary qHTS for inhibitors of nuclear receptor binding SET domain protein 2 (NSD2) in an isogenic RCH-ACV NSD2 p.E1099K mutant (9B) (AID 1645876); also: nearly all actives have a fitted effect of over 70% in size; also: potency is read from the fitted curve at half-maximal effect
# [3] = Primary qHTS for inhibitors of nuclear receptor binding SET domain protein 2 (NSD2) in an RCH-ACV wild type WT cells (2C) (AID 1645877); also: nearly all actives have a fitted effect of over 70% in size; also: potency is read from the fitted curve at half-maximal effect
# [4] = target: Papain (Carica papaya) (UniProt P00784); experiment: Primary qHTS assay for inhibitors of the protease papain (AID 1645873);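 also: papain turnover of Z-FR-AMC read as the AMC fluorescence gain over 10 min; series mostly up to about 50 µM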
# [5] = target: N-terminal Xaa-Pro-Lys N-methyltransferase 1 (Homo sapiens) (UniProt Q9BV86); experiment: Confirmatory qHTS for Inhibitors of N-terminal methyltransferase 1 (NTMT1): MTaseGlo Assay (AID 1645874); also: nearly all actives have a fitted effect of over 65% in size; also: potency is read from the fitted curve at half-maximal effect
# Outline: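 SPKRIA peptide at 1 uM was methylated by 125 nM NTMT1 using 100 uM SAM over 30 min at room temperature, following a 15 min compound preincubation. Product SAH was detected luminescently.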
# [6] = target: Catechol O-methyltransferase (Homo sapiens) (UniProt P21964); experiment: Confirmatory Screen for Target Class Profiling of Small Molecule Inhibitors of Methyltransferases (AID 1745852); details: MTase-Glo luminescence, SAH detection, recombinant enzyme; measured here: COMT max response; stronger effect = lower value
# [7] = target: Rap guanine nucleotide exchange factor 3 (Homo sapiens) (UniProt O95398); experiment: Confirmatory qHTS for antagonist of cAMP-regulated guanine nucleotide exchange factor 3 (EPAC1) (AID 1645880); also: nearly all actives have a fitted effect of over 55% in size
# Outline: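 Released BODIPY-GDP fluoresces less than Rap1-bound BODIPY-GDP; the signal is followed at 480/540 nm at 5-min intervals over 30 min, after 5 min at room temperature. Reactions contain 100 nM EPAC1, 250 nM RAP1B-BODIPY-GDP and 50 uM GDP; results are normalized to ATA and DMSO.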
# [8] = target: Rap guanine nucleotide exchange factor 3 (Homo sapiens) (UniProt O95398); experiment: Confirmatory qHTS for agonist of cAMP-regulated guanine nucleotide exchange factor 3 (EPAC1) (AID 1645881);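 also: EPAC1 catalysed release of BODIPY-GDP from Rap1B seen as fluorescence loss; nearly all actives have a fitted effect of over 75% in size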
# [9] = target: Rap guanine nucleotide exchange factor 4 (Homo sapiens) (UniProt Q8WZA2); experiment: Confirmatory qHTS for agonist of cAMP-regulated guanine nucleotide exchange factor 4 (EPAC2) (AID 1645884);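 also: nucleotide exchange releases bodipy-GDP from Rap1 and this lowers its fluorescence; nearly all actives have a fitted effect of over 65% in size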
# [10] = target: Rap guanine nucleotide exchange factor 4 (Homo sapiens) (UniProt Q8WZA2); experiment: Confirmatory qHTS for antagonist of cAMP-regulated guanine nucleotide exchange factor 4 (EPAC2) (AID 1645885); also: nearly all actives have a fitted effect of over 25% in size
# Chain of Cytochrome P450 2C9 (Homo sapiens) (P11712 whole entry, looked up): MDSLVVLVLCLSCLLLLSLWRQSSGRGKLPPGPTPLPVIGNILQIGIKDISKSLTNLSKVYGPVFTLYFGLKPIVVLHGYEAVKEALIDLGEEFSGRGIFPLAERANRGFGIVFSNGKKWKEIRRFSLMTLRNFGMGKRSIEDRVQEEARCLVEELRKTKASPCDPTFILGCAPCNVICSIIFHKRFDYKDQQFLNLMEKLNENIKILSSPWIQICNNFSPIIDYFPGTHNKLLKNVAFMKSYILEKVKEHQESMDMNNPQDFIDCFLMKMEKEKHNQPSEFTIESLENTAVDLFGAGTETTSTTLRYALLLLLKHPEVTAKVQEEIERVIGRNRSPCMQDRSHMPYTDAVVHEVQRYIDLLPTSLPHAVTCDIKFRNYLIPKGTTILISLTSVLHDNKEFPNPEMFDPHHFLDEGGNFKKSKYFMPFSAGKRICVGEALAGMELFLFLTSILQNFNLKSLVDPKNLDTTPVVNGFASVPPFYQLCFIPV
# Chain of N-terminal Xaa-Pro-Lys N-methyltransferase 1 (Homo sapiens) (Q9BV86 whole entry, looked up): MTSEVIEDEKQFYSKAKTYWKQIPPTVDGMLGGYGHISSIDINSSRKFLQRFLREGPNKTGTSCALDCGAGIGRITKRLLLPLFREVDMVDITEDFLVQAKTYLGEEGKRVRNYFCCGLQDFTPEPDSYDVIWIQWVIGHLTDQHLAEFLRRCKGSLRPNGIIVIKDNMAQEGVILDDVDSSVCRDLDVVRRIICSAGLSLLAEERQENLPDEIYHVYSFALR
# Chain of Papain (Carica papaya) (P00784 whole entry, looked up): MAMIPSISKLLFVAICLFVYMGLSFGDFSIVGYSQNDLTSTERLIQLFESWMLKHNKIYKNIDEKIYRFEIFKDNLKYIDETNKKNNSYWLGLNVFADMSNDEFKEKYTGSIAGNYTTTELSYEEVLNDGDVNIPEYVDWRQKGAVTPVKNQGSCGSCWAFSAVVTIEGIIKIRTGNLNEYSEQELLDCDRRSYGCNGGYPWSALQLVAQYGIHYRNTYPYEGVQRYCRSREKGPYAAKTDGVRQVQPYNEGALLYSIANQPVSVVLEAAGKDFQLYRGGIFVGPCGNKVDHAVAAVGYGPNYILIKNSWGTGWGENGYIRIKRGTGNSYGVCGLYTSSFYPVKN
# Chain of Rap guanine nucleotide exchange factor 4 (Homo sapiens) (Q8WZA2 whole entry, looked up): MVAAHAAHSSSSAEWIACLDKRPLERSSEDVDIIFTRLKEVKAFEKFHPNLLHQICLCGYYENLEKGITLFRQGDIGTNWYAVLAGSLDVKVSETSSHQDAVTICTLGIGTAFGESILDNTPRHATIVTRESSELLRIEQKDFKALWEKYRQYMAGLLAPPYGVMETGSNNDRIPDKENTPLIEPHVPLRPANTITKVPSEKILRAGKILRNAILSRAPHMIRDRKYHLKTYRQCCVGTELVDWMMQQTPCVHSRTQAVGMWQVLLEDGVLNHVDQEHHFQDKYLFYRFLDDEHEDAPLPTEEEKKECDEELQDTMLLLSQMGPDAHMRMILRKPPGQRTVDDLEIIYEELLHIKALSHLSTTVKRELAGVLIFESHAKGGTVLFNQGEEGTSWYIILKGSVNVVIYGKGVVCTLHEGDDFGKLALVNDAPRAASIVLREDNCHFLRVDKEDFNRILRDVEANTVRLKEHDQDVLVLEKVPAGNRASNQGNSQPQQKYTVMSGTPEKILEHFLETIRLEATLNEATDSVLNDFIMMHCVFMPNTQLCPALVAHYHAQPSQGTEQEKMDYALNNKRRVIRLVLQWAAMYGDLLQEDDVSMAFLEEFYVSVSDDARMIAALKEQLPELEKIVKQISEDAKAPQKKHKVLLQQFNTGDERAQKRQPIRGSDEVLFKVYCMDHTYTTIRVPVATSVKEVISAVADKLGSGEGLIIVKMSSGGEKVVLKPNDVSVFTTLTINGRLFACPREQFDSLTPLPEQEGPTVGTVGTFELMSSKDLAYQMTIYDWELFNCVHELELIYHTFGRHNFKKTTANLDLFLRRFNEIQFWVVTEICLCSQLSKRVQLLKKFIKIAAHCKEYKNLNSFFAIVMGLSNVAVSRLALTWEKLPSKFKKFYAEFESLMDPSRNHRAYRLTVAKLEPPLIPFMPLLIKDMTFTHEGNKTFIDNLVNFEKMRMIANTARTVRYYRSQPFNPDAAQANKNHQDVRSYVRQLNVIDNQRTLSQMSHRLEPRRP
# Chain of Rap guanine nucleotide exchange factor 3 (Homo sapiens) (O95398 whole entry, looked up): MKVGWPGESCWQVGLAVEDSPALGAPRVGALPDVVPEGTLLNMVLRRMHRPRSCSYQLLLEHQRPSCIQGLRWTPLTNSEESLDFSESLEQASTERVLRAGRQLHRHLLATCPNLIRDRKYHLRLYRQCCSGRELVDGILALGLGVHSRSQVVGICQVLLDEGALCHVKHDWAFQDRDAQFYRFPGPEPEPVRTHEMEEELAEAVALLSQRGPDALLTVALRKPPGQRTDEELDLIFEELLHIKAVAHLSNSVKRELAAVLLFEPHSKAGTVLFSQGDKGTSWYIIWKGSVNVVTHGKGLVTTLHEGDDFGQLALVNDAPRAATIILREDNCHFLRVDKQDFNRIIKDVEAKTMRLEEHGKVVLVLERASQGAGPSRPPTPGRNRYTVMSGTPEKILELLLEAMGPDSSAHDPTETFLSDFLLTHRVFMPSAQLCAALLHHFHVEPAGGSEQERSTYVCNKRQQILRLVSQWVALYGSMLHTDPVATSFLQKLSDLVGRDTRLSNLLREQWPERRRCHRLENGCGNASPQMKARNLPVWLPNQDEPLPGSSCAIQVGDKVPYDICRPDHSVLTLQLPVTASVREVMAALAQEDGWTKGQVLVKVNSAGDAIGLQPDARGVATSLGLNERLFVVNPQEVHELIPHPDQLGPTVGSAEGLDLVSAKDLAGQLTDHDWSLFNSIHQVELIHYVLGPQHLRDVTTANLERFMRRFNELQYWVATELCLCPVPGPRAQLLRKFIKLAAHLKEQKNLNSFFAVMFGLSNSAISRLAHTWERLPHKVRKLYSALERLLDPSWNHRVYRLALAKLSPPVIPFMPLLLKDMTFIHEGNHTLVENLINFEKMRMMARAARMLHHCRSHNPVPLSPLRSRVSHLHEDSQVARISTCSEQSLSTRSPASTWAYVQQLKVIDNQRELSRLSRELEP
# Chain of Catechol O-methyltransferase (Homo sapiens) (P21964 whole entry, looked up): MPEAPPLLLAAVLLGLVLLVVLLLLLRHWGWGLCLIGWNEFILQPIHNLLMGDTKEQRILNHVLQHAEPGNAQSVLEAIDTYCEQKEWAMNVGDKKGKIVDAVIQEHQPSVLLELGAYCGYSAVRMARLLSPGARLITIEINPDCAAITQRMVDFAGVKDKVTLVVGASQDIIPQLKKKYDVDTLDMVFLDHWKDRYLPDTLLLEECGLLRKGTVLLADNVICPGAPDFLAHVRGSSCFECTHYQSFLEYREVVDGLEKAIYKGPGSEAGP
structure (smiles),measurement,setting,value
CC(=O)Oc1cc2c(s1)CCN(C(C(=O)C1CC1)c1ccccc1F)C2 (centres undefined),Potency,[1],4.36 µM (active) and 4.25 µM (active)
same,Potency,[2],inactive
same,Potency,[3],inactive
O=C(NCCN1CCOCC1)c1ccc(Cl)cc1,Potency,[1],inactive
same,outcome,[4],inactive
same,Potency,[2],inactive
same,Potency,[3],inactive
CCN(CC)CCOC(=O)c1ccc(N)cc1,Potency,[1],inactive
same,outcome,[4],inactive
same,Potency,[2],inactive
same,Potency,[3],inactive
O=C1Nc2ccc(Cl)cc2C(C#CC2CC2)(C(F)(F)F)O1 (centres undefined),Potency,[1],12 µM (active)
Cc1ccc([C@@H]2O[C@H](CO)[C@@H](O)[C@H](O)[C@@H]2O)cc1Cc1ccc(-c2ccc(F)cc2)s1,Potency,[1],12 µM (active)
COc1ccccc1N1CCN(CCCNc2cc(=O)n(C)c(=O)n2C)CC1,Potency,[1],inactive
same,outcome,[4],inactive
same,Potency,[2],inactive
same,Potency,[3],inactive
O=C(O)c1c(Cl)c(Cl)c(Cl)c(Cl)c1-c1c2cc(I)c(=O)c(I)c-2oc2c(I)c(O)c(I)cc12,Potency,[1],10.7 µM (active)
same,Potency,[5],9.55 µM (active)
same,Potency,[3],9.34 µM (active)
O=c1cc(-c2ccc(O)cc2)oc2cc(O)cc(O)c12,Potency,[1],21.3 µM (active)
same,outcome,[4],inactive
same,Potency,[2],5.9 µM (active)
same,Potency,[3],4.68 µM (active)
Cc1cnc(C(=O)O)c[n+]1[O-],Potency,[1],inactive
same,Potency,[2],inactive
same,Potency,[3],inactive
CCOc1ccc(Nc2nc(-c3c(C)nc4ccccn34)cs2)cc1,Potency,[1],13.5 µM (active)
same,Potency,[5],inactive
same,Potency,[2],0.183 µM (active)
same,Potency,[3],183 nM (active) and inactive
NCCS,Potency,[1],inactive
same,outcome,[4],inactive
same,Potency,[2],inactive
same,Potency,[3],inactive
O=C(CCN1CCN(C(=O)OCc2cc(Cl)cc(Cl)c2)CC1)c1ccc2[nH]c(=O)oc2c1,Potency,[1],7.56 µM (active)
same,Potency,[2],18.6 µM (active)
same,Potency,[3],14.5 µM (active) and 18.6 µM (active)
COc1ccc(C2CC(c3ccccc3)=NN2c2ccc(S(N)(=O)=O)cc2)cc1 (centres undefined),Potency,[1],6.74 µM (active)
O=C(O)CCc1nc(-c2ccccc2)c(-c2ccccc2)o1,Potency,[1],inactive
same,outcome,[4],inactive
same,Potency,[2],inactive
same,Potency,[3],inactive
COc1cc2ncnc(Nc3ccc(F)c(Cl)c3)c2cc1OCCCN1CCOCC1,Potency,[1],inactive
same,Potency,[5],7.58 µM (active)
same,Potency,[2],23.7 µM (active) and 20.6 µM (active) and inactive
same,Potency,[3],10.6 µM (active) and 11.5 µM (active)
same,activity,[6],-74.8%
COCCOc1nc(-c2ccc(Cl)c(Cl)c2)n(-c2ccc(NC(=O)CCl)cc2)n1,Potency,[1],4.77 µM (active)
same,Potency,[2],1.48 µM (active)
same,Potency,[3],1.32 µM (active)
CC1=C(/C=C/C(C)=C/C=C/C(C)=C/C(=O)Nc2ccc(O)cc2)C(C)(C)CCC1,Potency,[1],2.75 µM (active)
same,outcome,[4],inactive
same,Potency,[2],1.88 µM (active) and 2.95 µM (active)
same,Potency,[3],1.88 µM (active) and 2.95 µM (active)
Cc1c(NC(=O)c2ccc(C(C)(C)C)cc2)cccc1-c1cn(C)c(=O)c(Nc2ccc(C(=O)N3CCOCC3)cc2)n1,Potency,[1],2.13 µM (active)
same,Potency,[2],inactive
CCN(CC)C(=O)c1ccc(O)c(OC)c1,Potency,[1],inactive
same,outcome,[4],inactive
same,Potency,[2],inactive
same,Potency,[3],inactive
Cc1cccc(C)c1OCC(C)N (centres undefined),Potency,[1],inactive
same,outcome,[4],inactive
same,Potency,[2],inactive
same,Potency,[3],inactive
CC1(C)CCC2=C(O1)c1ccccc1C(=O)C2=O,outcome,[7],inactive
same,outcome,[8],inactive
same,outcome,[9],inactive
same,outcome,[10],inactive
COc1ccc(-n2c(C)c([N+](=O)[O-])c3ccc(O)cc32)cc1,Potency,[2],inactive
same,Potency,[3],inactive
O=C(Nc1c(Cl)cncc1Cl)c1ccc(OC(F)F)c(OCC2CC2)c1,Potency,[2],inactive
same,Potency,[3],inactive
COc1cc(N2CCC(N3CCN(C)CC3)CC2)ccc1Nc1ncnc(Nc2ccccc2S(=O)(=O)C(C)C)n1,Potency,[2],6.49 µM (active) and 9.34 µM (active)
same,Potency,[3],18.4 µM (active) and 10.5 µM (active)
CS(=O)c1ccc(-c2nc(-c3ccc(F)cc3)c(-c3ccncc3)[nH]2)cc1 (centres undefined),Potency,[2],18.6 µM (active)
N[C@@]1(C(=O)O)CS(=O)(=O)[C@H]2[C@H](C(=O)O)[C@H]21,Potency,[2],inactive
same,Potency,[3],inactive
CC#CCn1c(N2CCC[C@@H](N)C2)nc2c1c(=O)n(Cc1nc(C)c3ccccc3n1)c(=O)n2C,Potency,[2],inactive
same,Potency,[3],inactive
COc1cc2ncnc(-n3nc(-c4ccccn4)nc3N)c2cc1OC,Potency,[2],1.59 µM (active)
same,Potency,[3],2.52 µM (active)
CN(C)C1CCN(C(=O)c2ccc(NC(=O)Nc3nc(N4CCOCC4)nc(N4CCOCC4)n3)cc2)CC1,Potency,[2],25.2 nM (active) and 37.2 nM (active)
same,Potency,[3],28.2 nM (active) and 37.2 nM (active)
